PubChem BioAssay (NCI)
Compounds without any hit were thinned out: in the full panel of roughly 79,000, 15% have a hit. A number with no mark means an inactive call. Calls of active or inactive are those of the source. No stated cut-off is given here; in the data, active means growth inhibition above about 70%; inactive means the rest.

Tests used:
[1] = NCI Yeast Anticancer Drug Screen. Data for the rad50 strain (AID 155);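 further: 0% = growth of vehicle-only cultures of the same strain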; settings: S. cerevisiae rad50 strain growth inhibition; at 50.0 µM; active compounds read high
In short: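 Inhibition values express reduced yeast growth in compound-treated cultures relative to vehicle-treated controls.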

[2] = NCI Yeast Anticancer Drug Screen. Data for the mec2-1 strain (AID 157); settings: S. cerevisiae mec2-1 strain, at 50.0 µM, active compounds read high
In short: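 Each compound was tested on mec2-1 yeast, a strain altered in DNA damage repair or cell cycle control. Growth inhibition is reported relative to vehicle.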

[3] = NCI Yeast Anticancer Drug Screen. Data for the sgs1 mgt1 strain (AID 161);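 further: 0% = growth of cultures given vehicle only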; settings: S. cerevisiae sgs1 mgt1 strain, at 50.0 µM, active compounds read high
In short: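 Genetically altered yeast, compound exposure, growth inhibition relative to vehicle.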

[4] = NCI Yeast Anticancer Drug Screen. Data for the cln2 rad14 strain (AID 165);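 further: 0% = growth equal to vehicle treated cultures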; settings: S. cerevisiae cln2 rad14 strain, at 50.0 µM, active compounds read high
In short: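 Test compounds were added to cln2 rad14 yeast cultures; inhibition of growth was then determined by comparison with vehicle treatment.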

[5] = NCI Yeast Anticancer Drug Screen. Data for the bub3 strain (AID 167); settings: S. cerevisiae bub3 mutant strain, at 50.0 µM, active compounds read high
In short: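 Steps: expose the mutant yeast strain to compound; grow alongside vehicle-treated cultures; measure growth; express inhibition against the vehicle cultures.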

[6] = NCI Yeast Anticancer Drug Screen. Data for the mlh1 rad18 strain (AID 175); settings: S. cerevisiae mlh1 rad18 strain growth inhibition; at 50.0 µM; active compounds read high
In short: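 Inhibition values reflect reduced growth of mutant yeast versus vehicle-treated controls following compound exposure; the mutations affect DNA damage repair.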

CCNC(=O)C1C2C=CC(C2)C1C(=O)NCC (stereo unspecified)
growth inhibition [1]: 2.9%
growth inhibition [2]: -9.6%
growth inhibition [3]: -9.15%
growth inhibition [4]: -46%
growth inhibition [5]: -5.3%
growth inhibition [6]: 0.05%

c1ccc(Cc2nnc3n2CCC(c2ccccc2)S3)cc1 (stereo unspecified)
growth inhibition [1]: -9.8%
growth inhibition [2]: 1.3%
growth inhibition [3]: -10.9%
growth inhibition [4]: 2.4%
growth inhibition [5]: 5.05%
growth inhibition [6]: -0.25%

COc1ccc2c(c1)OC(C)(C)C(c1ccccc1)=C2c1ccc2c(c1)NCCO2
growth inhibition [1]: 1%
growth inhibition [2]: -2.35%
growth inhibition [3]: 11.1%
growth inhibition [4]: -38.5%
growth inhibition [5]: -22.6%
growth inhibition [6]: 32.2%

CCOC(=O)/C=C/C=C(\OCC)C1CCC2C3CC=C4CC(OC(C)=O)CCC4(C)C3CCC12C (stereo unspecified)
growth inhibition [1]: -4%
growth inhibition [2]: -0.35%
growth inhibition [3]: 23.1%
growth inhibition [4]: 19.4%
growth inhibition [5]: -3.3%
growth inhibition [6]: -2.55%

COc1ccc(C(N)C(=O)O)cc1 (stereo unspecified)
growth inhibition [1]: -17.4%
growth inhibition [2]: -9.4%
growth inhibition [3]: -6.8%
growth inhibition [4]: -21.6%
growth inhibition [5]: -12.5%
growth inhibition [6]: -10.9%

C=CC[n+]1cccc(Oc2ccc([N+](=O)[O-])cc2[N+](=O)[O-])c1
growth inhibition [1]: 73.7% (active)
growth inhibition [2]: 12.4%
growth inhibition [3]: 63.5%
growth inhibition [4]: 31.3%
growth inhibition [5]: 18.1%
growth inhibition [6]: 54.7%

CCCCNCC(=O)Nc1ccc(C(=O)OC(C)C)cc1
growth inhibition [1]: -1.9%
growth inhibition [2]: -18.1%
growth inhibition [3]: -5.95%
growth inhibition [4]: -35.3%
growth inhibition [5]: 10.8%
growth inhibition [6]: -1.75%

Cc1cccc(C)c1NC(=O)CCC(=O)NC(N)=NC#N
growth inhibition [1]: -33.1%
growth inhibition [2]: -23.8%
growth inhibition [3]: -25.7%
growth inhibition [4]: 9.7%
growth inhibition [5]: -23.8%
growth inhibition [6]: -23.1%

NC(=S)N/N=C/c1ccncc1
growth inhibition [1]: -25.8%
growth inhibition [2]: -10.6%
growth inhibition [3]: -17.6%
growth inhibition [4]: -25.9%
growth inhibition [5]: 9.35%
growth inhibition [6]: -52.9%

Cc1ccc2c(c1)C(=O)C1(C2)Cc2ccc(C)cc2C1=O
growth inhibition [1]: -53%
growth inhibition [2]: -45.9%
growth inhibition [3]: 4.05%
growth inhibition [4]: -3.45%
growth inhibition [5]: 5.45%
growth inhibition [6]: -24.9%

CC1CN(c2nc3ccccc3o2)C(C)CN1c1nc2ccccc2o1 (stereo unspecified)
growth inhibition [1]: -7.15%
growth inhibition [2]: 5.6%
growth inhibition [3]: -9.1%
growth inhibition [4]: 11.8%
growth inhibition [5]: 9.9%
growth inhibition [6]: -12.3%

O=CC1CCCO1 (stereo unspecified)
growth inhibition [1]: 21.2%
growth inhibition [2]: -22.2%
growth inhibition [3]: 15.2%
growth inhibition [4]: 6.9%
growth inhibition [5]: 6.45%
growth inhibition [6]: 22%

CC(=O)OCCOCCCl
growth inhibition [1]: -12.8%
growth inhibition [2]: 20.2%
growth inhibition [3]: 1.5%
growth inhibition [4]: -13.3%
growth inhibition [5]: 19.2%
growth inhibition [6]: 12.1%

CCCCSc1nc2ccccc2c(=O)[nH]1
growth inhibition [1]: -10.7%
growth inhibition [2]: -13%
growth inhibition [3]: -4.6%
growth inhibition [4]: 13.3%
growth inhibition [5]: 9.3%
growth inhibition [6]: 3.1%

CCCCCCCCCCCCCCCCNC(=O)C(C)O (stereo unspecified)
growth inhibition [1]: 23.9%
growth inhibition [2]: 3.2%
growth inhibition [3]: 17.2%
growth inhibition [4]: -13.9%
growth inhibition [5]: 7.7%
growth inhibition [6]: 30.4%

COC1OC(COC(=O)Nc2ccccc2)C2OC12 (stereo unspecified)
growth inhibition [1]: 8.45%
growth inhibition [2]: 2.8%
growth inhibition [3]: 24.6%
growth inhibition [4]: -55.4%
growth inhibition [5]: -10%
growth inhibition [6]: 1.25%

COc1ccccc1-c1cc(=O)c2c(C)cc(C)nc2[nH]1
growth inhibition [1]: -15.8%
growth inhibition [2]: -16.1%
growth inhibition [3]: -0.6%
growth inhibition [4]: -20.3%
growth inhibition [5]: 6.25%
growth inhibition [6]: 1.65%

CSC(=O)c1sc(SC)[n+](-c2ccccc2)c1O
growth inhibition [1]: 4.95%
growth inhibition [2]: -20.2%
growth inhibition [3]: -1%
growth inhibition [4]: -5.5%
growth inhibition [5]: -13.3%
growth inhibition [6]: -7.9%

CC(C)C1OC(c2ccccc2)OCC1(C)C (stereo unspecified)
growth inhibition [1]: -14.8%
growth inhibition [2]: -18.2%
growth inhibition [3]: -4.15%
growth inhibition [4]: -39.2%
growth inhibition [5]: -4.15%
growth inhibition [6]: 6.35%

CC(C)c1cc(C(C)C)c(S(=O)(=O)N/N=C2\CC3CCC2(C)C3(C)C)c(C(C)C)c1 (stereo unspecified)
growth inhibition [1]: -8.7%
growth inhibition [2]: -16.9%
growth inhibition [3]: -13.3%
growth inhibition [4]: -4.35%
growth inhibition [5]: -54.5%
growth inhibition [6]: 0.65%

Cc1ccc(P(=S)(c2ccc(C)c3ccccc23)c2ccc(C)c3ccccc23)c2ccccc12
growth inhibition [1]: -8.1%
growth inhibition [2]: -6.3%
growth inhibition [3]: -3.4%
growth inhibition [4]: -8.7%
growth inhibition [5]: 0.1%
growth inhibition [6]: -4.9%

O=C1c2c(-c3ccccc3)ccc(-c3ccccc3)c2C2(O)OC1(O)c1c(-c3ccccc3)ccc(-c3ccccc3)c1C2=O
growth inhibition [1]: 5.65%
growth inhibition [2]: 4.95%
growth inhibition [3]: 9.1%
growth inhibition [4]: -6.9%
growth inhibition [5]: 6.4%
growth inhibition [6]: -13.9%

COc1ccc(-c2oc3cc(OC)ccc3c(=O)c2O)cc1
growth inhibition [1]: 22.5%
growth inhibition [2]: 25.4%
growth inhibition [3]: 8.1%
growth inhibition [4]: -3.5%
growth inhibition [5]: -5.1%
growth inhibition [6]: 8.25%

CC1C2c3ccccc3C(c3ccccc32)C1CN1C(CCO)COC1c1ccccc1 (stereo unspecified)
growth inhibition [1]: 4.05%
growth inhibition [2]: 8.9%
growth inhibition [3]: -3.25%
growth inhibition [4]: -1.75%
growth inhibition [5]: 1.4%
growth inhibition [6]: 7.6%

N#CC(C(=N/NC(N)=S)/C(=N/NC(N)=S)C(C#N)c1ccc(Cl)cc1)c1ccc(Cl)cc1 (stereo unspecified)
growth inhibition [1]: -16.9%
growth inhibition [2]: -19.8%
growth inhibition [3]: -23.9%
growth inhibition [4]: -6.85%
growth inhibition [5]: -4.95%
growth inhibition [6]: -13.1%

CC(=O)OCC(=O)[C@@]1(O)CC[C@H]2[C@@H]3CC[C@H]4[C@H](Br)C(=O)CC[C@]4(C)[C@H]3C(=O)C[C@@]21C
growth inhibition [1]: -20.1%
growth inhibition [2]: -33.1%
growth inhibition [3]: -11.3%
growth inhibition [4]: -12.8%
growth inhibition [5]: -8.1%
growth inhibition [6]: -23.9%

NCc1cnccn1
growth inhibition [1]: -7.05%
growth inhibition [2]: 10.6%
growth inhibition [3]: -4.65%
growth inhibition [4]: 8.45%
growth inhibition [5]: 1.1%
growth inhibition [6]: -1.85%

CC1(C)N=C(C(N)=O)c2ncn(CCO)c2N1
growth inhibition [1]: -12.4%
growth inhibition [2]: -34%
growth inhibition [3]: -21.6%
growth inhibition [4]: -10.7%
growth inhibition [5]: -9.95%
growth inhibition [6]: -23.4%

O=C(C[n+]1cccc(CO)c1)c1ccc(-c2ccc(C(=O)C[n+]3cccc(CO)c3)cc2)cc1
growth inhibition [1]: 22.8%
growth inhibition [2]: 5.35%
growth inhibition [3]: 31.7%
growth inhibition [4]: -4.7%
growth inhibition [5]: -1.7%
growth inhibition [6]: 11.7%

O=C1N=C(c2c[nH]c3ccccc23)C(=O)N1
growth inhibition [1]: -1.8%
growth inhibition [2]: 6.9%
growth inhibition [3]: 15.9%
growth inhibition [4]: 12.6%
growth inhibition [5]: -1.45%
growth inhibition [6]: 8.8%

O=C(CN1CCCC1)Nc1ccc2c(c1)C1Oc3ccccc3CC1CO2 (stereo unspecified)
growth inhibition [1]: 7.65%
growth inhibition [2]: 4.2%
growth inhibition [3]: 5.55%
growth inhibition [4]: 11.6%
growth inhibition [5]: -12.7%
growth inhibition [6]: 30.6%

CC(C)CNC(=O)C(=O)NCC(C)C
growth inhibition [1]: -4.65%
growth inhibition [2]: -9.7%
growth inhibition [3]: -1.6%
growth inhibition [4]: -41.5%
growth inhibition [5]: -21.4%
growth inhibition [6]: -2.4%

CCCCCCCCCCCC(=O)OC(C)CO (stereo unspecified)
growth inhibition [1]: -3.9%
growth inhibition [2]: -10.9%
growth inhibition [3]: -3.7%
growth inhibition [4]: -32.9%
growth inhibition [5]: -1.45%
growth inhibition [6]: 17.1%

COc1ccc(C2(C#N)CCCC2)cc1
growth inhibition [1]: 5.8%
growth inhibition [2]: 12.4%
growth inhibition [3]: 0.95%
growth inhibition [4]: -30.6%
growth inhibition [5]: 0.7%
growth inhibition [6]: 8.7%

CC(=O)c1cc2ccccc2n(O)c1=N
growth inhibition [1]: -32.9%
growth inhibition [2]: -10.8%
growth inhibition [3]: -24%
growth inhibition [4]: 17.1%
growth inhibition [5]: -15.2%
growth inhibition [6]: -17.3%

CC(CO)(CO)Nc1ncnc2ccccc12
growth inhibition [1]: -4.5%
growth inhibition [2]: -12%
growth inhibition [3]: -30.9%
growth inhibition [4]: -26.4%
growth inhibition [5]: -36.9%
growth inhibition [6]: 9.7%

CCCCCCCCCCCC(=O)C1=C(O)C(O)CCC1=O (stereo unspecified)
growth inhibition [1]: -1.35%
growth inhibition [2]: -4.7%
growth inhibition [3]: -6.55%
growth inhibition [4]: -50%
growth inhibition [5]: -7.4%
growth inhibition [6]: -16.9%

FC(F)(F)C(Cl)=C(Cl)Cl
growth inhibition [1]: -1.8%
growth inhibition [2]: -38.5%
growth inhibition [3]: 14.5%
growth inhibition [4]: 20.1%
growth inhibition [5]: -13.7%
growth inhibition [6]: -1.75%

CC(O)C1OC(=O)C(O)C1O (stereo unspecified)
growth inhibition [1]: -0.75%
growth inhibition [2]: 4.95%
growth inhibition [3]: -14.8%
growth inhibition [4]: -5.9%
growth inhibition [5]: 5.95%
growth inhibition [6]: -6.05%

OC/C(I)=C(I)\C(I)=C(\I)CO
growth inhibition [1]: 99.2% (active)
growth inhibition [2]: 99.3% (active)
growth inhibition [3]: 99.5% (active)
growth inhibition [4]: 99.4% (active)
growth inhibition [5]: 98.7% (active)
growth inhibition [6]: 99.4% (active)

O=C1SCC(O)=C1/C=N/Nc1nc2ccccc2o1
growth inhibition [1]: -11.9%
growth inhibition [2]: 6.45%
growth inhibition [3]: 27.1%
growth inhibition [4]: 31.7%
growth inhibition [5]: 13.2%
growth inhibition [6]: 12.3%
